Compound activity from PubChem BioAssay.
Sampled rows, rich in hits. Any-hit rate of the full collection: about 2.6%.
TWEAK-Fn14 inh – blocks TWEAK-Fn14 interaction in a reporter cell assay | TWEAK-stimulated Fn14 reporter cells, luciferase luminescence, 8 h | inhibition, % at 10 µM | hit rate 2% among 360,000 | AID 1159606; in the data active = inhibition above about 50%
CF NFkB block – inhibitors of cystic fibrosis induced NF-kB; inhibition, % at 5 µM; KKLEB NF-kB-GFP reporter, PAF-induced, GFP fluorescence overnight; hit rate 0.86% among 360,000; AID 588850;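 active = at least 50% inhibition at 5 µM, scaled per plate between neutral and stimulator controls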;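 note: PAF is a Pseudomonas aeruginosa culture filtrate used as stimulus; plate controls were PAF-stimulated DMSO wells for no effect and unstimulated DMSO wells for full effect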
LGR2 inh – Drosophila LGR2 receptor signaling inhibition; HEK293 LGR2, CRE-luciferase, bursicon-stimulated, 4 h; inhibition, % at 9.99 µM; hit rate 0.35% among 380,000;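 active = drop in luminescence signal, shown as inhibition above about 50% in the replicate tests, limit read from the data, passing the limit was not always enough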;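 note: agonist challenge used bursicon conditioned medium at about half maximal strength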
TROY signal inh – blocks TROY-dependent signaling in reporter cells. hit rate 0.98% among 360,000. inhibition, % at 10 µM. Q293 LMP1-TROYcd NF-kB luciferase reporter, 4 h. AID 1347056;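 active = compounds whose plate-normalised and pattern-corrected inhibition of the luciferase reporter signal at the single screening dose is 50% or more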
EWS-Fli block – EWS/Fli transcriptional activity inhibition | inhibition, % at 12.6 µM | hit rate 0.67% among 350,000 | A673 NR0B1-luciferase reporter, viability-normalised | AID 651661;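 active = mean inhibition of at least 50% after viability correction, with every replicate also passing that limit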;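 note: firefly luciferase signal divided by Alamar Blue viability fluorescence both relative to DMSO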
KKLEB cytotox – counter-screen for CF NF-kB inhibitors: cytotoxicity | hit rate 0.36% among 360,000 | AID 602141 | activity change (cytotoxicity), % at 5 µM | KKLEB CF airway cells viability, ATPlite luminescence, overnight; active compounds read low; cells stimulated with P. aeruginosa culture filtrate;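 active = corrected activity change at or below -50% at 5 µM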
Numbers without * were called inactive; ? = inconclusive; . = no result given; ! = repeats disagree.

SMILES	TWEAK-Fn14 inh	CF NFkB block	LGR2 inh	TROY signal inh	EWS-Fli block	KKLEB cytotox
CCOC(=O)C(CC)(CC)C(=O)/C=C/c1cccc(Br)c1	59*	24	.	2	.	1
Cn1cccc1C(=O)OCC(=O)Nc1ccc2c(c1)OCCO2	71*	0	?	9	-37	-9
COc1ccccc1OCCn1cc(C(=O)C(C)C)c2ccccc21	-9	12	2	21	16	-12
O=C(c1cccc(F)c1)N1CCCCN2[C@H](CO)[C@H](c3ccc(/C=C/c4ccccc4)cc3)[C@@H]2C1	.	.	18	.	3	.
OC[C@H]1[C@@H](c2ccccc2)C2(CN(CCC(F)(F)F)C2)N1Cc1ccncc1	.	.	-8	.	1	.
N#C/C(=C\c1ccc(OCc2ccc(C(=O)O)cc2)cc1)C(=O)N1CCOCC1	-6	-10	80*	-63	81*	-6
COc1cc2c(cc1OC)C(C)N(C(=O)c1cc(C)on1)CC2 (stereo not given)	-6	25	-7	42	53*	-21
C[C@@H]1CCCCO[C@H](CN(C)C(=O)c2ccncc2)[C@H](C)CN([C@H](C)CO)C(=O)c2cc(NS(C)(=O)=O)ccc2O1	.	.	4	.	-1	.
Cc1cc(OCC(=O)N(C)C2CCCCC2)ccc1Cl	39	6	-11	66*	-12	5
CCS(=O)(=O)Nc1ccc2c(c1)C(=O)N(C)[C@H]1CC[C@H](CC(=O)NC)O[C@H]1CO2	.	.	17	.	2	.
COc1ccc(CN2C[C@H](C)[C@H](OC)CN(C)C(=O)c3cc(NC(=O)C4CC4)ccc3OC[C@@H]2C)cc1	.	.	-13	.	1	.
COc1cc2c3nnc(-c4ccc(F)cc4)c-3cn(Cc3cccc(C)c3)c2cc1OC	-373	-72	-8	-36	4	-77*
CCCN(C)C[C@H]1Oc2ncc(-c3ccccc3)cc2C(=O)N([C@H](C)CO)C[C@@H]1C	.	.	.	.	-12	.
CN(C)c1ccc(/C=N/NC(=O)c2ccccn2)cc1	-14	6	.	31	35	-11
Cc1ccc(C(=O)COC(=O)c2ccncc2)cc1[N+](=O)[O-]	16	-4	-3	9	.	8
Cc1ccnc(NCc2cc(Cl)cc(Cl)c2O)c1	-12	-3	-14	-3	-2	5
CCCCCN=Cc1c(C)[nH]n(-c2nc3ccccc3s2)c1=O	87*	-2	60*	39	.	-7
CC(=O)c1ccc(NC(=S)NC(C)c2ccc(Cl)cc2Cl)cc1 (stereo not given)	11	28	9	56*	-8	-13
CCC(=O)N1CCc2cc(S(=O)(=O)CCC(=O)NCc3ccco3)ccc21	101*	16	-6	10	-6	-3
COc1ccc(/C=C/c2cc(C(=O)O)c3ccccc3n2)cc1	77*	-11	7	-6	70*	-14
O=C(NC1CCCc2c1cnn2-c1cc(F)cc(F)c1)c1ccccn1 (stereo not given)	-7	-8	-7	-14	.	0
Cc1cc(C(=O)COC(=O)c2ccc(O)cc2)c(C)n1-c1ccccc1F	75*	-14	-7	84*	-10	6
COC(=O)c1ccc(COc2ccc(/C=C(\C#N)c3nc4ccccc4[nH]3)cc2OC)o1	60*	-5	.	5	.	-12
Cc1ccc(-c2cc3nc4c(c(=O)n3[nH]2)CCCC4)cc1	62*	-12	.	-10	.	2
CCC(C)(C)NC(=O)C(c1ccc(OC)cc1)N(C(=O)CCC(=O)Nc1cc(C)on1)c1ccccc1OC (stereo not given)	57*	-6	-5	11	-6	23
SMILES	TWEAK-Fn14 inh	CF NFkB block	LGR2 inh	TROY signal inh	EWS-Fli block	KKLEB cytotox
CNC[C@@H]1Oc2ccc(NC(=O)Nc3cccc4ccccc34)cc2CC(=O)N([C@H](C)CO)C[C@@H]1C	.	.	-18	.	1	.
O=C(Nc1ccc2snnc2c1)N1CCOCC1	-1	-5	.	-10	.	4
O=C(COC(=O)Cc1ccccc1F)Nc1ccc2c(c1)OCO2	-14	1	4	-48	2	8
Cc1cc(F)ccc1S(=O)(=O)Nc1ccccc1C(=O)Nc1ncn[nH]1	18	-1	.	18	.	6
C[C@H]1CN([C@@H](C)CO)C(=O)c2cc(-c3cccnc3)cnc2O[C@@H]1CN(C)C(=O)c1ccccc1F	.	.	20	.	-8	.
Cc1cc(C)n(-c2nc(Nc3ccccc3C(F)(F)F)nc(-n3nc(C)cc3C)n2)n1	81*	38	.	79*	.	-14
O=C(OCC(=O)N1CCN(C(=O)c2ccco2)CC1)c1cc(-c2ccccc2)nc2ccccc12	10	-24	.	.	.	4
C/C(=N\Nc1nc(C)cc(C)n1)c1ccc(N2CCOCC2)cc1	-4	-20	3	-3	6	15
O=C(Cc1cccs1)Nc1nc2c(s1)CCCC2	-91	-6	.	-17	.	-10
CCn1c(/C=N/Nc2ccc(C(=O)O)cc2)nc2ccccc21	-11	-2	.	-41	2	1
Cc1ccccc1-n1c(SCc2csc(Nc3ccccc3)n2)nnc1-c1cccnc1	24	10	9	18	.	4
COc1ccc(N(Cc2cc3cc(OC)ccc3[nH]c2=O)S(=O)(=O)c2ccc(NC(C)=O)cc2)cc1	24	80*	-10	15	.	-101*
CC(C)c1ccc2oc(-c3ccc(N)cc3)nc2c1	81*	-17	.	38	.	-44
O=C(CN1C(=O)NC(Cc2ccccc2)C1=O)Nc1ccccc1 (stereo not given)	97*	-9	.	.	.	11
NC(N)=N/N=C/c1ccc(Cl)c(Cl)c1	4	5	64*	2	4	4
Cc1csc(NC(=O)C2CCCC2)n1	62*	-8	-21	.	.	-6
COc1ccccc1CNC(=O)c1oc2ccccc2c1C	-4	17	-15	51*	.	-11
O=C(CCCOc1ccc(Cl)cc1Cl)NCCc1ccccn1	31	3	6	69*	46	-4
COc1cc(-c2cc(NC(C)=O)c3ncc(-c4cc(OC)c(OC)c(OC)c4)n3c2)cc(OC)c1OC	50*	-64	.	6	3	-5
COC(=O)N=Nc1c(O)[nH]c2ccc(Br)cc12	-24	-53	-3	2	6	20
O=C(NCC[C@H]1CC[C@@H](NC(=O)C2CCCCC2)[C@@H](CO)O1)Nc1ccc(Cl)cc1	.	.	-8	.	-49	.
S=C(Nc1ccccc1)N1CCCCCC1	-6	2	.	-14	.	0
O=C1NC(=O)C(=CC=Cc2ccccc2)S1	-20	-8	-41	-35	-9	-17
Cc1cc(NCCCn2ccnc2)n2ncc(-c3ccccc3)c2n1	99*	0	.	81*	.	-32
O=C(NC(=S)Nc1ccccc1[N+](=O)[O-])c1ccccc1	-13	-9	-26	-25	-52	-1
CCOc1ccccc1NC(=O)COC(=O)c1cccc(-c2ccc(OC(C)=O)cc2)c1	64*	2	.	62*	8	-8
CC[n+]1ccc(/C=C2\Sc3ccccc3N2CCCS(=O)(=O)[O-])c2ccccc21	6	-8	15	22	-3	17
COc1cc(OC)cc(-c2cc3ccc(OC)cc3cn2)c1	9	0	0	-25	16	-55*
